“And” between values parts separate entries of the source, which are not always exact repeats. Equal entries are not always repeated. About 2,000 (36%) of roughly 5,500 compounds were called active. Not shown: some 18% with an inconclusive outcome. Cut-off read from the data, not from the text of the source: active = normalized growth mostly below about 0.91 (no sharp cut-off); inconclusive = no clear call, values can overlap the other calls; inactive = mostly above about 0.92. The list shows a part of the results.
Assay: chemical genetic growth profiling, strain panel (AID 1159580);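 note: tested at 20 µM; growth read once vehicle control cultures reached saturation at 30 °C; 1 = growth at the plate median or of vehicle wells; lower values mean less growth of the strain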
Conditions: growth OD

Measured: normalized growth

O=C(O)c1cc([N+](=O)[O-])ccc1NCCCc1ccccc1
inactive: S. cerevisiae deletion strains, locus YAL013W, strain DEP1, stronger effect = lower value 0.994 | S. cerevisiae deletion strains, locus YAL040C, strain CLN3, stronger effect = lower value 0.958 | S. cerevisiae deletion strains, locus YBR021W, strain FUR4, stronger effect = lower value 0.892 | S. cerevisiae deletion strains, locus YBR229C, strain ROT2, stronger effect = lower value 0.959 | S. cerevisiae deletion strains, locus YCL029C, strain bik1, stronger effect = lower value 0.931 | S. cerevisiae deletion strains, locus YCL061C, strain MRC1 (second series), stronger effect = lower value 1.01 | S. cerevisiae deletion strains, locus YDL035C, strain GPR1, stronger effect = lower value 0.953 | S. cerevisiae deletion strains, locus YDL074C, strain BRE1, stronger effect = lower value 0.972 | S. cerevisiae deletion strains, locus YDL101C, strain DUN1, stronger effect = lower value 0.984 | S. cerevisiae deletion strains, locus YDL134C, strain PPH21, stronger effect = lower value 0.966 | S. cerevisiae deletion strains, locus YDL192W, strain arf1, stronger effect = lower value 0.941 | S. cerevisiae deletion strains, locus YDR101C, strain arx1, stronger effect = lower value 0.933 | S. cerevisiae deletion strains, locus YDR150W, strain NUM1, stronger effect = lower value 1.01 | S. cerevisiae deletion strains, locus YDR162C, strain NBP2, stronger effect = lower value 0.953 | S. cerevisiae deletion strains, locus YDR318W, strain mcm21, stronger effect = lower value 0.939 | S. cerevisiae deletion strains, locus YDR363W, strain ESC2, stronger effect = lower value 0.987 | S. cerevisiae deletion strains, locus YDR388W, stronger effect = lower value 0.928 | S. cerevisiae deletion strains, locus YDR502C, strain sam2, stronger effect = lower value 0.94 | S. cerevisiae deletion strains, locus YEL061C, strain CIN8, stronger effect = lower value 0.97 | S. cerevisiae deletion strains, locus YER002W, strain NOP16, stronger effect = lower value 0.954 | S. cerevisiae deletion strains, locus YER110C, stronger effect = lower value 0.932 | S. cerevisiae deletion strains, locus YER167W, strain BCK2, stronger effect = lower value 0.943 | S. cerevisiae deletion strains, locus YGL086W, strain mad1, stronger effect = lower value 0.985 | S. cerevisiae deletion strains, locus YGL248W, strain PDE1, stronger effect = lower value 0.984 | S. cerevisiae deletion strains, locus YGR078C, strain PAC10, stronger effect = lower value 0.986 | S. cerevisiae deletion strains, locus YGR135W, strain pre9, stronger effect = lower value 0.933 | S. cerevisiae deletion strains, locus YGR252W, strain gcn5, stronger effect = lower value 0.893 | S. cerevisiae deletion strains, locus YHR030C, strain SLT2, stronger effect = lower value 0.941 | S. cerevisiae deletion strains, locus YHR079C, strain IRE1 (second series), stronger effect = lower value 0.934 | S. cerevisiae deletion strains, locus YHR129C, strain ARP1, stronger effect = lower value 0.952 | S. cerevisiae deletion strains, locus YHR200W, strain rpn10, stronger effect = lower value 0.922 | S. cerevisiae deletion strains, locus YIL066C, strain RNR3, stronger effect = lower value 0.983 | S. cerevisiae deletion strains, locus YIL073C, strain SPO22, stronger effect = lower value 0.829 | S. cerevisiae deletion strains, locus YJL095W, strain BCK1, stronger effect = lower value 1.01 | S. cerevisiae deletion strains, locus YJL134W, strain LCB3, stronger effect = lower value 0.944 | S. cerevisiae deletion strains, locus YJL168C, strain set2, stronger effect = lower value 0.94 | S. cerevisiae deletion strains, locus YJL187C, strain SWE1 (second series), stronger effect = lower value 0.996 | S. cerevisiae deletion strains, locus YJR043C, strain POL32, stronger effect = lower value 0.987 | S. cerevisiae deletion strains, locus YJR075W, strain HOC1, stronger effect = lower value 1 | S. cerevisiae deletion strains, locus YKL190W, strain CNB1, stronger effect = lower value 0.967 | S. cerevisiae deletion strains, locus YKR001C, strain vps1, stronger effect = lower value 0.934 | S. cerevisiae deletion strains, locus YLR039C, strain RIC1, stronger effect = lower value 0.973 | S. cerevisiae deletion strains, locus YLR058C, strain SHM2, stronger effect = lower value 0.964 | S. cerevisiae deletion strains, locus YLR102C, strain apc9, stronger effect = lower value 0.93 | S. cerevisiae deletion strains, locus YLR262C, strain YPT6, stronger effect = lower value 0.933 | S. cerevisiae deletion strains, locus YLR268W, strain sec22, stronger effect = lower value 0.957 | S. cerevisiae deletion strains, locus YLR330W, strain CHS5, stronger effect = lower value 0.927 | S. cerevisiae deletion strains, locus YLR342W, strain FKS1 (second series), stronger effect = lower value 0.952 | S. cerevisiae deletion strains, locus YLR371W, strain rom2, stronger effect = lower value 0.951 | S. cerevisiae deletion strains, locus YLR418C, strain cdc73, stronger effect = lower value 0.901 | S. cerevisiae deletion strains, locus YML016C, strain PPZ1, stronger effect = lower value 0.958 | S. cerevisiae deletion strains, locus YML032C, strain rad52, stronger effect = lower value 0.968 | S. cerevisiae deletion strains, locus YML124C, strain tub3, stronger effect = lower value 0.935 | S. cerevisiae deletion strains, locus YMR223W, strain ubp8, stronger effect = lower value 0.945 | S. cerevisiae deletion strains, locus YMR263W, strain SAP30, stronger effect = lower value 1.01 | S. cerevisiae deletion strains, locus YMR307W, strain GAS1, stronger effect = lower value 0.945 | S. cerevisiae deletion strains, locus YNL067W, strain RPL9B, stronger effect = lower value 0.998 | S. cerevisiae deletion strains, locus YNL128W, strain TEP1, stronger effect = lower value 0.974 | S. cerevisiae deletion strains, locus YNL153C, strain GIM3, stronger effect = lower value 1.03 and 0.971 | S. cerevisiae deletion strains, locus YNL175C, strain NOP13, stronger effect = lower value 0.95 | S. cerevisiae deletion strains, locus YNL197C, strain WHI3, stronger effect = lower value 0.949 | S. cerevisiae deletion strains, locus YNL224C, strain SQS1, stronger effect = lower value 0.945 | S. cerevisiae deletion strains, locus YNL233W, strain BNI4, stronger effect = lower value 1 | S. cerevisiae deletion strains, locus YNL307C, strain MCK1, stronger effect = lower value 0.939 | S. cerevisiae deletion strains, locus YNL322C, strain KRE1, stronger effect = lower value 0.968 | S. cerevisiae deletion strains, locus YNR052C, strain pop2, stronger effect = lower value 0.949 | S. cerevisiae deletion strains, locus YOL006C, strain TOP1, stronger effect = lower value 1.07 | S. cerevisiae deletion strains, locus YOL012C, strain htz1 0.889 | S. cerevisiae deletion strains, locus YOR061W, strain CKA2, stronger effect = lower value 0.972 | S. cerevisiae deletion strains, locus YOR069W, strain VPS5, stronger effect = lower value 0.958 | S. cerevisiae deletion strains, locus YOR083W, strain WHI5 (second series), stronger effect = lower value 0.978 | S. cerevisiae deletion strains, locus YOR136W, strain idh2, stronger effect = lower value 0.993 | S. cerevisiae deletion strains, locus YOR144C, strain elg1, stronger effect = lower value 0.939 | S. cerevisiae deletion strains, locus YOR184W, strain ser1, stronger effect = lower value 0.948 | S. cerevisiae deletion strains, locus YOR316C, strain cot1, stronger effect = lower value 0.945 | S. cerevisiae deletion strains, locus YPL055C, strain LGE1, stronger effect = lower value 1.01 and 1.02 | S. cerevisiae deletion strains, locus YPR163C, strain tif3, stronger effect = lower value 0.925 | S. cerevisiae deletion strains, locus YPR167C, strain met16, stronger effect = lower value 0.943 | S. cerevisiae deletion strains, strain wtn01, stronger effect = lower value 0.967 | S. cerevisiae strains, strain wild type, stronger effect = lower value 0.963
active: S. cerevisiae deletion strains, locus YDL185W, strain tfp1, stronger effect = lower value 0.868 | S. cerevisiae deletion strains, locus YER155C, strain BEM2, stronger effect = lower value 0.915 | S. cerevisiae deletion strains, locus YGL078C, strain dbp3, stronger effect = lower value 0.895 | S. cerevisiae deletion strains, locus YHR094C, strain hxt1, stronger effect = lower value 0.921 | S. cerevisiae deletion strains, locus YIL125W, strain kgd1, stronger effect = lower value 0.861 | S. cerevisiae deletion strains, locus YIR030C, strain dcg1, stronger effect = lower value 0.918 | S. cerevisiae deletion strains, locus YKL009W, strain mrt4, stronger effect = lower value 0.707 | S. cerevisiae deletion strains, locus YKL068W, stronger effect = lower value 0.873 | S. cerevisiae deletion strains, locus YKL085W, strain MDH1 (second series), stronger effect = lower value 0.848 | S. cerevisiae deletion strains, locus YKL085W, strain MDH1, stronger effect = lower value 0.848 | S. cerevisiae deletion strains, locus YMR078C, strain ctf18, stronger effect = lower value 0.903 | S. cerevisiae deletion strains, locus YNL250W, strain rad50, stronger effect = lower value 0.851 | S. cerevisiae deletion strains, locus YNL271C, strain bni1, stronger effect = lower value 0.874 | S. cerevisiae deletion strains, locus YNL298W, strain CLA4, stronger effect = lower value 0.753 | S. cerevisiae deletion strains, locus YOL147C, strain pex11, stronger effect = lower value 0.931 | S. cerevisiae deletion strains, locus YPR119W, strain clb2, stronger effect = lower value 0.924 | S. cerevisiae deletion strains, locus YPR141C, strain kar3, stronger effect = lower value 0.872

Reference: PubChem BioAssay AID1159580 (chemical genetic matrix, 2015)
